Reference: PubChem BioAssay (EPA / NIEHS)
Records with an inconclusive call do not appear. The source made the active and inactive calls. How the source made its calls, unless noted: active means hit-call score of the fitted dose curve at least 0.9, where 1 is the maximum; inactive means score below 0.9.

What was measured:
[1] = read-out: Nuclear factor NF-kappa-B p105 subunit (Homo sapiens) (UniProt P19838); experiment: LTEA_HepaRG_NFKB1: Life Technologies and Expression Analysis (LTEA) Assay for Nuclear Factor Kappa B Subunit 1 (NFKB1) using HepaRG (AID 2283521); details: mRNA level, 48 h; actives raise or lower the signal;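 further: TaqMan qRT-PCR transcript normalised to ACTB GAPDH and POLR2A housekeeping genes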
In short: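 Differentiated human HepaRG cells in serum-free induction medium with 0.5% DMSO were exposed for 48 h to eight half-log concentrations, top 100 uM, in duplicate. NFKB1 mRNA measured by Fluidigm TaqMan qRT-PCR, normalised to ACTB, GAPDH and POLR2A; bidirectional fit versus DMSO.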

[2] = read-out: solute carrier (SLC22A1), SLC22A1 (gene 6580); experiment: LTEA_HepaRG_SLC22A1: Life Technologies and Expression Analysis (LTEA) Assay for solute carrier (SLC22A1) using HepaRG (AID 2283524); details: mRNA level, 48 h; actives raise or lower the signal
In short: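 Transcript induction or suppression of SLC22A1 in human HepaRG cultures is scored after 48 h chemical treatment, with DMSO (0.5%) as baseline for bidirectional fitting. Concentrations span eight half-log points topping at 100 uM.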

[3] = read-out: Pyruvate Dehydrogenase Kinase 4 (PDK4), PDK4 (gene 5166); experiment: LTEA_HepaRG_PDK4: Life Technologies and Expression Analysis (LTEA) Assay for Pyruvate Dehydrogenase Kinase 4 (PDK4) using HepaRG (AID 2283525); details: mRNA level, 48 h; actives raise or lower the signal
In short: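 Eight-point, half-log concentration series (max 100 uM, 0.5% DMSO) applied to differentiated HepaRG cells for 48 h in duplicate. Endpoint: PDK4 mRNA induction or repression by qRT-PCR against DMSO baseline.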

[4] = read-out: NAD(P)H dehydrogenase [quinone] 1 (NQO1), NQO1 (gene 1728); experiment: LTEA_HepaRG_NQO1: Life Technologies and Expression Analysis (LTEA) Assay for NAD(P)H dehydrogenase [quinone] 1 (NQO1) using HepaRG (AID 2283526); details: mRNA level, 48 h; actives raise or lower the signal
In short: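 NQO1 transcript induction or loss measured by TaqMan qRT-PCR, referenced to three housekeeping genes and fitted bidirectionally against 0.5% DMSO. HepaRG cultures exposed 48 h, duplicate, eight-point half-log series, top 100 uM.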

[5] = read-out: Nuclear factor erythroid 2-related factor 2 (Homo sapiens) (UniProt Q16236); experiment: LTEA_HepaRG_NFE2L2: Life Technologies and Expression Analysis (LTEA) Assay for Nuclear factor erythroid 2-related factor 2 (NFE2L2) Transcription Factor using HepaRG (AID 2283527); details: mRNA level, 48 h; actives raise or lower the signal;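 further: TaqMan qRT-PCR transcript level normalised to ACTB GAPDH and POLR2A housekeeping genes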
In short: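 Human liver HepaRG line treated in duplicate for 48 h with an eight-point series topping at 100 uM. Gene expression of NFE2L2 by qRT-PCR, bidirectionally fitted against the vehicle control.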

[6] = read-out: succinate dehydrogenase complex iron sulfur subunit B (SDHB), SDHB (gene 6390); experiment: LTEA_HepaRG_SDHB: Life Technologies and Expression Analysis (LTEA) Assay for succinate dehydrogenase complex iron sulfur subunit B (SDHB) using HepaRG (AID 2283528); details: mRNA level, 48 h; actives raise or lower the signal
In short: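 HepaRG cells (~100,000/well, plated 48 h) exposed in duplicate for 48 h in serum-free induction medium to 8-point half-log series from 100 uM in 0.5% DMSO; mRNA by qRT-PCR normalised to ACTB, GAPDH, POLR2A; bidirectional fit versus DMSO.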

[7] = read-out: Signal transducer and activator of transcription 3 (Homo sapiens) (UniProt P40763); experiment: LTEA_HepaRG_STAT3: Life Technologies and Expression Analysis (LTEA) Assay for Signal transducer and activator of transcription (STAT3) using HepaRG (AID 2283529); details: mRNA level, 48 h; actives raise or lower the signal
In short: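 In this transcriptional endpoint, HepaRG cultures receive test chemicals at up to 100 uM for 48 h, tested in duplicate. STAT3 mRNA is normalized to ACTB, GAPDH and POLR2A.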

[8] = read-out: solute carrier (SLCO1B1), SLCO1B1 (gene 10599); experiment: LTEA_HepaRG_SLCO1B1: Life Technologies and Expression Analysis (LTEA) Assay for solute carrier (SLCO1B1) using HepaRG (AID 2283530); details: mRNA level, 48 h; actives raise or lower the signal
In short: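 Differentiated human HepaRG cells, plated 48 h, switched to serum-free induction medium and exposed in duplicate for 48 h to 8 half-log concentrations (top 100 uM) in 0.5% DMSO. SLCO1B1 mRNA by TaqMan qRT-PCR, normalized to ACTB/GAPDH/POLR2A.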

[9] = read-out: sulfotransferase 2A1 (SULT2A1), SULT2A1 (gene 6822); experiment: LTEA_HepaRG_SULT2A1: Life Technologies and Expression Analysis (LTEA) Assay for sulfotransferase 2A1 (SULT2A1) using HepaRG (AID 2283531); details: mRNA level, 48 h; actives raise or lower the signal
In short: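 Differentiated human HepaRG cells in serum-free induction medium were exposed for 48 h to eight half-log concentrations (top 100 uM, 0.5% DMSO). SULT2A1 mRNA was measured by qRT-PCR, normalized to ACTB, GAPDH and POLR2A, and fitted bidirectionally against DMSO.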

[10] = read-out: Transforming Growth Factor (TGFA), TGFA (gene 7039); experiment: LTEA_HepaRG_TGFA: Life Technologies and Expression Analysis (LTEA) Assay for Transforming Growth Factor (TGFA) using HepaRG (AID 2283532); details: mRNA level, 48 h; actives raise or lower the signal
In short: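 Gene expression of TGFA was quantified by qRT-PCR after human HepaRG cells were treated for 48 h with test chemicals (eight concentrations, highest 100 uM, 0.5% DMSO). Activity in either direction was fitted relative to DMSO.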

[11] = read-out: Transforming Growth Factor (TGFB1), TGFB1 (gene 7040); experiment: LTEA_HepaRG_TGFB1: Life Technologies and Expression Analysis (LTEA) Assay for Transforming Growth Factor (TGFB1) Transporter using HepaRG (AID 2283533); details: mRNA level, 48 h; actives raise or lower the signal
In short: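 Differentiated human HepaRG cells in serum-free induction medium were exposed in duplicate for 48 h to eight concentrations (top 100 uM, half-log steps, 0.5% DMSO). TGFB1 mRNA was quantified by qRT-PCR, normalized to ACTB, GAPDH, POLR2A, and fitted bidirectionally against DMSO.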

[12] = read-out: TIMP1, TIMP1 (gene 7076); experiment: LTEA_HepaRG_TIMP1: Life Technologies and Expression Analysis (LTEA) Assay for TIMP1 using HepaRG (AID 2283534); details: mRNA level, 48 h; actives raise or lower the signal;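 further: TaqMan qRT-PCR signal normalized to ACTB GAPDH and POLR2A housekeeping genes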
In short: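 Differentiated human HepaRG cells in serum-free induction medium were exposed 48 h to chemicals (8 half-log concentrations, top 100 uM, 0.5% DMSO). TIMP1 mRNA was quantified by TaqMan qRT-PCR, normalized to ACTB/GAPDH/POLR2A; bidirectional fit versus DMSO.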

[13] = read-out: Tumor necrosis factor receptor 1 (TNFRSF1A), TNFRSF1A (gene 7132); experiment: LTEA_HepaRG_TNFRSF1A: Life Technologies and Expression Analysis (LTEA) Assay for Tumor necrosis factor receptor 1 (TNFRSF1A) using HepaRG (AID 2283535); details: mRNA level, 48 h; actives raise or lower the signal
In short: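 Differentiated human HepaRG cells were exposed in duplicate for 48 h in serum-free induction medium to eight concentrations (top 100 uM, half-log steps, 0.5% DMSO). TNFRSF1A mRNA was quantified by qRT-PCR, normalized to ACTB, GAPDH and POLR2A, then fitted bidirectionally against DMSO.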

[14] = read-out: UDP glucuronosyltransferase (UGT1A1), UGT1A1 (gene 54658); experiment: LTEA_HepaRG_UGT1A1: Life Technologies and Expression Analysis (LTEA) Assay for UDP glucuronosyltransferase (UGT1A1) using HepaRG (AID 2283538); details: mRNA level, 48 h; actives raise or lower the signal
In short: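 UGT1A1 transcript level, measured by qRT-PCR with three housekeeping genes for normalization, after 48 h treatment of human HepaRG cells (0.5% DMSO, duplicates, up to 100 uM, half-log steps, 8 points). Curves fit both directions against DMSO baseline.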

[15] = read-out: X-box binding protein 1 (XBP1), XBP1 (gene 7494); experiment: LTEA_HepaRG_XBP1: Life Technologies and Expression Analysis (LTEA) Assay for X-box binding protein 1 (XBP1) using HepaRG (AID 2283540); details: mRNA level, 48 h; actives raise or lower the signal
In short: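 Differentiated human HepaRG cells in serum-free induction medium were exposed in duplicate for 48 h to eight half-log concentrations up to 100 uM in 0.5% DMSO. XBP1 mRNA was quantified by qRT-PCR, normalised to ACTB, GAPDH and POLR2A, with bidirectional fitting against DMSO.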

[16] = LTEA_HepaRG_LDH_cytotoxicity: Cytotoxicity Assessment in the Life Technologies and Expression Analysis (LTEA) Assay (AID 2283563; active means hit-call score of the fitted dose curve at least 0.9, where 1 is the maximum)
In short: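 Differentiated human HepaRG cells, plated 48 h beforehand, were switched to serum-free induction medium and exposed for 48 h to eight half-log concentrations (top 100 uM) in 0.5% DMSO. LDH was measured in spent medium; activity was fitted relative to DMSO vehicle.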

[17] = ATG_XTT_Cytotoxicity: Cytotoxicity Assessment in the Attagene TRANS-FACTORIAL HepG2 Assay (AID 2283584; active means hit-call score of the fitted dose curve at least 0.9, where 1 is the maximum;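 on AC50: cells exposed to compound for 24 h before reading; active means loss of viability signal versus DMSO baseline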)
In short: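 HepG2 human liver cells, transiently transfected with multiple GAL4-UAS reporter units, were dosed and read at 24 h by XTT as cell number. Loss of signal was fitted relative to DMSO negative control baseline.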

[18] = read-out: Cellular tumor antigen p53 (Homo sapiens) (UniProt P04637); experiment: LTEA_HepaRG_TP53: Life Technologies and Expression Analysis (LTEA) Assay for Tumor Protein P53 (TP53) using HepaRG (AID 2283537); details: mRNA level, 48 h; actives raise or lower the signal
In short: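 Differentiated HepaRG cells in serum-free induction medium exposed 48 h in duplicate to 8 half-log concentrations, top 100 uM, 0.5% DMSO. TP53 mRNA by TaqMan qRT-PCR (Fluidigm), normalized to ACTB, GAPDH, POLR2A; fitted bidirectionally versus DMSO.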

[19] = TOX21_p53_BLA_p2_viability: Viability Assessment in the Tox21 HCT-116 p53 Agonism Beta-lactamase Assay, Phase 2 (AID 2283591; active means hit-call score of the fitted dose curve at least 0.9, where 1 is the maximum;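 further: compound exposure lasted 16 h at 37 °C; actives lower the ATP signal meaning cytotoxicity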)
In short: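 HCT-116 p53-bla cells (4000/well) rested 5 h at 37C, then received compounds in DMSO (217-fold dilution) for 16 h at 37C, 5% CO2. After the CCF4 read, CellTiter-Glo was added; ATP luminescence was read after 30 min at room temperature.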

[20] = target: Cellular tumor antigen p53 (Homo sapiens) (UniProt P04637); experiment: TOX21_p53_BLA_p2_ratio: Tox21 HCT-116 p53 Agonism Beta-lactamase Assay, Ratio, Phase 2 (AID 2283592; active means hit-call score of the fitted dose curve at least 0.9, where 1 is the maximum)
Sequence of Cellular tumor antigen p53 (Homo sapiens) (P04637 whole entry, looked up): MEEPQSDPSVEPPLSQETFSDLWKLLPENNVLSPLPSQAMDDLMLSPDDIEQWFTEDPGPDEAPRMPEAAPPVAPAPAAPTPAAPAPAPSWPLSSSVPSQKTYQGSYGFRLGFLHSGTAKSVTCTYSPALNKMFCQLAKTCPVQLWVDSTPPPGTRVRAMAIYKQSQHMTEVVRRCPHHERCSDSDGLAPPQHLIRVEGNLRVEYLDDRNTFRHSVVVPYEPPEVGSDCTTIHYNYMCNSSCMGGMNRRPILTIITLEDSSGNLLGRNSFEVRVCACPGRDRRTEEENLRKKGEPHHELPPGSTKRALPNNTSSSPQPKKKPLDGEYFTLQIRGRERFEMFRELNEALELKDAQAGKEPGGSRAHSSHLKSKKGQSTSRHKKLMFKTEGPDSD
In short: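 Ratio endpoint: beta-lactamase cleavage of CCF4-AM, blue (460 nm) over green (530 nm). HCT116 reporter line; 16 h treatment, 37C; substrate 2 h RT.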

Measured: AC50

Sequence of Nuclear factor erythroid 2-related factor 2 (Homo sapiens) (Q16236 whole entry, looked up): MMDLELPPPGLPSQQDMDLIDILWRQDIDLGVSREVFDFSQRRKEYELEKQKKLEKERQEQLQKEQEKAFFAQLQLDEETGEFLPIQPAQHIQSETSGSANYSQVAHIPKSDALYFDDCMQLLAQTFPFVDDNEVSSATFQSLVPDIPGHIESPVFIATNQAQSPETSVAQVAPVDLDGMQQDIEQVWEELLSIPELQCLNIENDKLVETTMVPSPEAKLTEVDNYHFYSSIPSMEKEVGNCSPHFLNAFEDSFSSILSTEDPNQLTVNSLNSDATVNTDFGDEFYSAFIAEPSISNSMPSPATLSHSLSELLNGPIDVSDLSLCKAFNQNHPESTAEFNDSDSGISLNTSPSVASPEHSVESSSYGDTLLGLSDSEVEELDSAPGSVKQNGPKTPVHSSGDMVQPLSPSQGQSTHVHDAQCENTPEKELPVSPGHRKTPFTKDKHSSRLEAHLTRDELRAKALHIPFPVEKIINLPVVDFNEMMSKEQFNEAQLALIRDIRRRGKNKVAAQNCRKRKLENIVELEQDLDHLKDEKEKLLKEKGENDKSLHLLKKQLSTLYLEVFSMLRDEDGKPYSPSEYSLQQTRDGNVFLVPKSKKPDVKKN
Sequence of Signal transducer and activator of transcription 3 (Homo sapiens) (P40763 whole entry, looked up): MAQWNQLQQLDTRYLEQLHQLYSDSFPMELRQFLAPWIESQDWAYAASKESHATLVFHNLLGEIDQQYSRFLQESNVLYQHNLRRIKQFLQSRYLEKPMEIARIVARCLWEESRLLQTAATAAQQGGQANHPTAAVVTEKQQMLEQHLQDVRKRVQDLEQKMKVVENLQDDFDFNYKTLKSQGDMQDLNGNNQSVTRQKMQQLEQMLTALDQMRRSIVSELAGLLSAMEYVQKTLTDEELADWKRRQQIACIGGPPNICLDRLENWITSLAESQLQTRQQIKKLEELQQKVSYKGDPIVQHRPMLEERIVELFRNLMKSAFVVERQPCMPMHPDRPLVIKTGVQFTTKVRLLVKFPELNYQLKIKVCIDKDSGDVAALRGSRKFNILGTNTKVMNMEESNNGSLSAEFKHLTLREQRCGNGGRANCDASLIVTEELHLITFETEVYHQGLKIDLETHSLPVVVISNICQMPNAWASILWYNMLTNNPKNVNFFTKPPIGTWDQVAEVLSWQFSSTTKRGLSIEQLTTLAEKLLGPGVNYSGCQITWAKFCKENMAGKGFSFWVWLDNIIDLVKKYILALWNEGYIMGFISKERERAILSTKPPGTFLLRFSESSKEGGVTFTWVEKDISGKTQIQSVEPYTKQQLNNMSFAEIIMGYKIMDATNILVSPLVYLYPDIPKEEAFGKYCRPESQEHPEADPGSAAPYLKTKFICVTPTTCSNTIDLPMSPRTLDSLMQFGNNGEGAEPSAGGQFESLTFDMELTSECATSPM
Sequence of Nuclear factor NF-kappa-B p105 subunit (Homo sapiens) (P19838 whole entry, looked up): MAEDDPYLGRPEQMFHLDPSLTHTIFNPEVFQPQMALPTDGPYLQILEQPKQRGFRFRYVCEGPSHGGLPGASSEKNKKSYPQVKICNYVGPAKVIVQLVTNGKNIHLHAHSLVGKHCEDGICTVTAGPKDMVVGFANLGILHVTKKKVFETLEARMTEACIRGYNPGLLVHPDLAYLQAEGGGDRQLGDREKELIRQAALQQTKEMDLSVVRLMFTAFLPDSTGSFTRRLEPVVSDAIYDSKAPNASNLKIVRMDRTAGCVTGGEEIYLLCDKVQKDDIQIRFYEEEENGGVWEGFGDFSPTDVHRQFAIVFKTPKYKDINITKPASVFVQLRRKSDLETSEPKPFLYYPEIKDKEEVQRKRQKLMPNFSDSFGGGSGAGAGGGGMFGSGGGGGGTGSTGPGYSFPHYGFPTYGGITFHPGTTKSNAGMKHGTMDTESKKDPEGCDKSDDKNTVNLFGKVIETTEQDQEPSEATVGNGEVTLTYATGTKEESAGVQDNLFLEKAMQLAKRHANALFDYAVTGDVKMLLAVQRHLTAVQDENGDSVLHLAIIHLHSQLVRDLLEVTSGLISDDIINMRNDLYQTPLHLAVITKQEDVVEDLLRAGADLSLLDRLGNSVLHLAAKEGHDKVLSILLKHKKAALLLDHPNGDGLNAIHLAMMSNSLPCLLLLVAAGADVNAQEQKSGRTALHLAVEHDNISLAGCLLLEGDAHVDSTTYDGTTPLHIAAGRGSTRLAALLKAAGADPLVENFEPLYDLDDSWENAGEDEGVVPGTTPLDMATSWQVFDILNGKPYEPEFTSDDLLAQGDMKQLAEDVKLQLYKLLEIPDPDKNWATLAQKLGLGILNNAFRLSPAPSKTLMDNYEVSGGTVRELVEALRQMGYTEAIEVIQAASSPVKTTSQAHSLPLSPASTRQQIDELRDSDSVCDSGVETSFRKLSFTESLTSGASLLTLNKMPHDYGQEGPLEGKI

CCCCCCCCCCCCCCC
active: [14] 19.8 µM
not listed: [18] | [19] | [20]
inactive: all other assays above

CC(=O)Nc1ccc(O)cc1
not listed: [1] | [5] | [17] | [18] | [19] | [20]
inactive: all other assays above

NC(=NCCCCCCN=C(N)/N=C(\N)Nc1ccc(Cl)cc1)/N=C(\N)Nc1ccc(Cl)cc1
active: [17] 31.6 µM

CCOC(=O)c1nc(C(Cl)(Cl)Cl)n(-c2ccc(Cl)cc2Cl)n1
inactive: [17]

O=S(=O)(O)c1ccccc1
inactive: [17]

C=CC(=O)OCC(CO)(COCC(COC(=O)C=C)(COC(=O)C=C)COC(=O)C=C)COC(=O)C=C
active: [17] 29.3 µM

OCC(CO)(CBr)CBr
not listed: [17] | [18] | [19] | [20]
inactive: all other assays above

CCCCC=O
not listed: [18] | [19] | [20]
inactive: all other assays above

O=C(c1ccccc1)c1ccccc1
active: [14] 4.85 µM
not listed: [1] | [5]
inactive: all other assays above

CC(C)C=O
inactive: [17]
